Among the data in PubChem BioAssay (NCI) are growth values, retold here.

This is part of a sample that, as a whole, favours compounds with a hit. Of some 83,000 tested, about 20% had one in any assay.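 A percent growth of 40 corresponds to 60% growth inhibition; 0 means no net growth; -100 means all cells died. Active threshold: below 10.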 Unmarked numbers belong to inactive results. The source made the active and inactive calls.

The subject of the experiment is TK-10 renal. Nature of the experiment: NCI-60 one-dose screen, 48 h (100 = growth as untreated, 0 = no growth, -100 = all killed). Conditions: 10 µM unless noted. The protocol:
Growth inhibition of the TK-10 human tumor cell line is measured as a screen for anti-cancer activity. Cells are grown in 96 well plates and exposed to the test compound for 48 hours. Compounds are tested at a single concentration, which is 10^-5 M for most compounds. The reported endpoint is percent growth (GI% or GIPRCNT), where numbers from 0 - 100% represent growth inhibition, and numbers from -100% - 0 represent cell death. For example, a value of 40 represents 60% growth inhibition. A value of 0 means no net growth occurred over the course of the experiment. A value of -40 indicates 40% of cells at the beginning of the experiment died by the end of the experiment. A value of -100 means all cells are dead at the end of the experiment.
NCI-60 Human Tumor Cell Lines Screen was performed using the standard one-dose NCI protocol, which is described in more detail at https://dtp.cancer.gov/discovery_development/nci-60/default.htm.
Compounds with GIPRCNT values below 10 were considered active. Activity score was based on GIPRCNT using the following formula: […]
Score is 0 for GIPRCNT values of 100 or above, 50 for GIPRCNT values of 0, and 100 for GIPRCNT values of -100.
Turning to `COc1cc(CNC(=O)/C=C/C=C/c2ccc3c(c2)OCO3)ccc1OCc1cn(-c2ccc(Cl)c(Cl)c2)nn1`, the growth was -11.4% (active).
Under `CCOC(=O)C1C(=O)C=C(c2cnccn2)CC1c1ccc(OC)c(OC)c1` (stereo not given) stands 87.8%; under `Oc1[nH]c2ccccc2c1/C=c1/cc2c(c(-c3ccc(F)cc3)n1)=Nc1ccccc1-2`, 16.3%; under `NS(=O)(=O)c1cn(-c2ncnc3nc[nH]c23)ccc1=O`, 94.5%.
`CN1CCN(c2ccc3nc(/N=C/c4ccc5sc(-c6ccc([N+](=O)[O-])cc6)nc5c4)sc3c2)CC1`: the growth is 101%.
Under `COc1ccc2c(c1)/C(=C\c1sc(=S)[nH]c1O)C(C(=O)O)=N2` stands 108%.
Under `CCCCCCNCc1cc(C(C)(C)C)cc(CNCCCCCC)c1O` stands -80.4% (active); under `O=C1C2=C(CCN(Cc3ccccc3)C2)N2CCN=C2N1Cc1ccc(F)cc1F`, 44.8%; under `Cl.Fc1c[c-]c(-c2ccccn2)c(F)c1.[Pt].c1ccc(P(c2ccccc2)C([PH+](c2ccccc2)c2ccccc2)[PH+](c2ccccc2)c2ccccc2)cc1`, 24.3%.
Under `Nc1c(C(=O)Nc2ccccc2)sc2nc3c(cc12)CCCCCC3` stands 36.3%; under `CCn1nc(C#Cc2c(C)ccc3c(Nc4ccc(Cl)cc4)nccc23)c2c(N)ncnc21`, 16.8%; under `C=C(CNCCc1ccc(O)cc1)[C@@H]1CC[C@]2(COC3CCCCO3)CC[C@]3(C)[C@H](CC[C@@H]4[C@@]5(C)CCC(NCCO)C(C)(C)[C@@H]5CC[C@]43C)[C@@H]12` (stereo not given in full), -89.7% (active).
In the case of `Cc1ccc(S(=O)(=O)NN/C(N)=N\S(=O)(=O)c2cc(C)c(Cl)cc2SCc2ccccc2)cc1`, the growth is 130%.
Under `CCOC(=O)c1c(C)[nH]c(C(=O)CCC(=O)OC)c1C` stands 84.3%; under `C(=C\c1nc2ccccc2[nH]1)/c1nc2ccccc2[nH]1`, 143%.
Under `COc1cc(NC(=O)c2cc(O)c(CC=C(C)C)c(O)c2)cc2c1O[C@]1(C)CC[C@@H](O)C(C)(C)[C@H]1C2` stands 56.4%.
Under `CC(=O)c1sc(-c2ccccc2)cc1N` stands 101%.
Take `NC(N)=N/N=C(/c1ccccc1)c1ccccc1F`: the growth is 64.9%.
As to `COc1ccc(C(=O)/C=C/C23c4ccccc4C(c4ccccc42)C2C(=O)NC(=O)C23)cc1` (stereo not given), the growth is 114%.
In the case of `O=C(CCc1nc(-c2cccc(Cl)c2)no1)Nc1ccccn1`, the growth was 111%.
For the compound `Nc1ccc(S(=O)(=O)Nc2ccsc2-c2nc(-c3ccccc3)no2)cc1`, the growth is 66.1%.
Take `CCN(CC)CCNc1ccc(C)c2sc3cc(C)ccc3c(=O)c12`: the growth is 57.9%.
Under `C=C1C(=O)O[C@H]2[C@H]1CC/C(COC(=O)/C=C\C(=O)NCc1ccc(Cn3c(=O)sn(-c4ccc(OC)cc4)c3=O)cc1)=C\CC[C@@]1(C)O[C@@H]21` stands -75.4% (active); under `N#C/C(=C\c1ccc2c(c1)OCO2)n1nnc2ccccc21`, 28.3%.
Under `C[C@@H]1C(=O)N(C[C@H](Cc2ccccc2)N(Cc2ccccc2)Cc2ccccc2)[C@]1(Cc1ccccc1)C(=O)OC(C)(C)C` stands 50.5%; under `N#Cc1c(NC(=O)c2cccc(C(F)(F)F)c2)sc2c1CCC(=O)C2`, -5.21% (active); under `O=[N+]([O-])c1ccc2[nH]cc(-c3c4ccsc4cc4[nH]c5ccc([N+](=O)[O-])cc5c34)c2c1`, 30.9%.
Under `C[C@]12CCC(=O)C[C@H]1CC[C@@H]1[C@@H]2CC[C@@]2(C)[C@H]1CC[C@]2(O)C(=O)CO` stands 131%; under `CC1(C)N=C(N)N=C(N)N1c1cccc(CN)c1`, 101%.
Consider `c1ccc2[nH]c(SSc3nc4ncncc4[nH]3)nc2c1`, for which the growth was 30%.
For `Cc1cc(=O)[nH]c(N/N=C/c2cc(Br)ccc2O)n1`, the growth is 45%.
Under `CCCCNC(=O)NS(=O)(=O)c1ccc(N2N=C(c3ccc(C)cc3C)CC2c2ccc(N(C)C)cc2)cc1` (stereo not given) stands 83%; under `O=C(NCCOCCOCCOCCNC(=O)c1cc2c(o1)C(=O)c1ccccc1C2=O)NC12CC3CC(CC(C3)C1)C2`, -3.88% (active); under `CCCCN(CCCC)CCCn1c(=O)c2sc3ncccc3c2n2nnc(-c3ccccc3)c12`, 118%.
Under `Fc1ccc(Nc2nc(Nc3ccc(-c4nc5ccccc5[nH]4)cc3)c3cn[nH]c3n2)cc1` stands 99.5%.
Under `Cc1cc2c(F)c(Oc3ncnc(Nc4ccc(N5C[C@@H](C)N[C@@H](C)C5)cc4)c3C#N)cc(F)c2[nH]1` stands 70.9%; under `Cl.Fc1c[c-]c(-c2ccccn2)c(F)c1.[Pt].c1ccc([PH+](C[PH+](c2ccccc2)c2ccccc2)c2ccccc2)cc1`, -81.4% (active); under `C=C1c2c(C)nn(-c3ccc(S(N)(=O)=O)cc3)c2N(C)C23CC1C1(C)c4c(C)nn(-c5ccc(S(N)(=O)=O)cc5)c4N(C)C(C)(CC12)C3` (stereo not given), 46.6%.
Regarding `O=C(NC(=S)Nc1ccc(-c2nc3ccccc3[nH]2)cc1)c1ccc2ccccc2c1`, the growth was -16.5% (active).
Under `COc1ccc(/C=C2\COc3ccc(O)c(O)c3C2=O)c(OC)c1` stands 22.5%.
